Compound activity (PubChem BioAssay)
Shown are actives, neighbours in structure and some others; about 1.6% of the full set was active somewhere.
KCNQ2 enhance: KCNQ2 (rat) channel potentiation. O88943. 310,000 compounds, 0.54% hits. CHO-K1 KCNQ2, FluxOR thallium flux fluorescence; active compounds read high. B-score at 10 µM;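 active = fluorescence ratio B-score at least 3 SD of library B-scores, with initial fluorescence B-score within 3 of them, cut at about 5.3 in these data; same plate scores as AID 2156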;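 note: B-score of peak minus minimum over baseline fluorescence ratio after K+ and Tl+ stimulus; positive B-score means potentiation of KCNQ2 with more thallium influx and brighter signal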
Target sequence (O88943 whole entry, looked up): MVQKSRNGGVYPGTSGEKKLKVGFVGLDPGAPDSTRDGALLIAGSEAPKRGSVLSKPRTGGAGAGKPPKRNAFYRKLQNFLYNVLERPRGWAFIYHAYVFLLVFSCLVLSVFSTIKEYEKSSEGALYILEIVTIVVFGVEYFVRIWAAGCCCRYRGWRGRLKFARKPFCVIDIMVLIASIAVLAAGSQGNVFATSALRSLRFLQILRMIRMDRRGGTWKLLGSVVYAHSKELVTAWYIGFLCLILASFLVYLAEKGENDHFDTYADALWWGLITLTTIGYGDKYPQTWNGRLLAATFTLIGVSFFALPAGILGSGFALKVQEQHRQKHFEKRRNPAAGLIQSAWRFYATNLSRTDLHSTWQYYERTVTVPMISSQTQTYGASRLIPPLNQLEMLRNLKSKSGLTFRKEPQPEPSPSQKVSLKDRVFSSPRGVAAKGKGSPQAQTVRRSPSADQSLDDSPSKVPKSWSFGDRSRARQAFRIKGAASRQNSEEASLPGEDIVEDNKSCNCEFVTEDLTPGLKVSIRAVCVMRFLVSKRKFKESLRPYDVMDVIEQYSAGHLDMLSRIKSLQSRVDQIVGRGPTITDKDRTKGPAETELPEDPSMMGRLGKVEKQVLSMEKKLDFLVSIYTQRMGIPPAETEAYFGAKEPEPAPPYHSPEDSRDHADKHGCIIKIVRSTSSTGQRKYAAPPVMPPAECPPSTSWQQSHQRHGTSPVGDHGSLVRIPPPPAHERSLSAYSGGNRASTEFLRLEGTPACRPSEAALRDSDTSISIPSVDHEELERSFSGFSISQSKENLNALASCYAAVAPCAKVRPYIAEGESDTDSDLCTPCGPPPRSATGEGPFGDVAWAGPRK
KCNQ2 block: KCNQ2 (rat) channel inhibition; O88943; CHO-K1 KCNQ2, FluxOR thallium flux, 20 min; active compounds read low; B-score at 10 µM; 310,000 compounds, 1.1% hits;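 active = fluorescence ratio B-score at most minus 3 library SDs, with starting brightness B-score within 2 library SDs, cut at about -5.5 in these data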
Numbers stand for hits.

For Cc1cc(S(=O)(=O)/N=C(\N)c2ccc(C(N)=O)cc2)cc(C)c1F the results were KCNQ2 block inactive.
COc1ccnc2c1c(=O)n(Cc1ccc(Cl)cc1Cl)c(=O)n2C was read as KCNQ2 enhance inactive and KCNQ2 block -5.9.
Screening COc1cc(C)c(Cl)cc1S(=O)(=O)N1CCSC1 returned KCNQ2 enhance inactive and KCNQ2 block inactive.
COc1ccc(C=O)cc1COc1ccccc1F was read as KCNQ2 block inactive.
O=C(Nc1ccc2c(c1)OCCO2)c1cc2sccc2n1Cc1ccc(F)cc1 was read as KCNQ2 enhance inactive and KCNQ2 block -6.1.
For Cc1cc(N/N=C/c2ccccc2Cl)nc(NCc2ccccc2)n1 the results were KCNQ2 enhance inactive and KCNQ2 block -6.37.
For COC(=O)C1=C(C)N(c2cccc(C)c2)C(=O)/C1=C\c1cccs1 the results were KCNQ2 enhance inactive and KCNQ2 block -6.7.
COc1ccccc1NS(=O)(=O)c1cc(NC(=O)c2[nH]c(C)c(C(C)=O)c2C)ccc1N1CCOCC1 was read as KCNQ2 block inactive.
Cc1cccc(N2CCN(C(=O)COc3ccc4c(C)cc(=O)oc4c3C)CC2)c1C was read as KCNQ2 block inactive.
N#C/C(=C\c1cc(Cl)ccc1O)C(=O)NC1CCCCC1 was read as KCNQ2 block inactive.
Screening COCCCn1c(SCC(=O)NC(C)(C)C)nnc1-c1cccs1 returned KCNQ2 enhance inactive and KCNQ2 block inactive.
For CCn1c(-c2cc(-c3ccc(C)cc3)nc3ccccc23)n[nH]c1=S the results were KCNQ2 block inactive.
CCC(=O)c1ccc(OCC(O)CNCc2ccc(F)cc2)cc1 (configuration not stated) was read as KCNQ2 enhance inactive and KCNQ2 block inactive.
CC1CC(C)CN(CCC(=O)Nc2ccc(Br)cc2)C1 (configuration not stated) was read as KCNQ2 block inactive.
Screening COCCN(C(=S)Nc1ccc(OC)cc1)C(C)c1cccs1 (configuration not stated) returned KCNQ2 enhance inactive and KCNQ2 block inactive.
COc1ccc(CNC(=O)CN(C(=O)c2csnn2)c2ccc(F)cc2)cc1 was read as KCNQ2 block inactive.
For O=C(Nc1ccc(Cl)cc1)Nc1ccc(N2CCOCC2)cc1 the results were KCNQ2 block inactive.
Screening Cc1ccc(-n2cccc2/C=C2/C(=N)N3C(=NC2=O)SN=C3S(C)(=O)=O)cc1 returned KCNQ2 block inactive.
O=C(Cc1coc2cc3c(cc12)CCC3)NC1CCCCCCC1 was read as KCNQ2 enhance 12.4 and KCNQ2 block inactive.
Screening CC(C)c1nnc(NC(=O)CC23CC4CC(CC(C4)C2)C3)s1 returned KCNQ2 block inactive.
For COc1ccc(NC(=O)CCCN2C(=O)C(c3ccccc3)Oc3cccnc32)cc1OC (configuration not stated) the results were KCNQ2 enhance inactive and KCNQ2 block inactive.
Screening COC(=O)[C@@H]1CC[C@H](C)[C@@H](c2ccc(C)cc2)N1C(=O)c1ccc(/C=N/OC[C@@H](O)COCc2ccco2)cc1 returned KCNQ2 block inactive.
`O=C(C1=C[C@@H](c2ccc(Br)cc2)C[C@@H](OCCCCO)O1)N1CCN(Cc2ccc3c(c2)OCO3)CC1` gave KCNQ2 enhance inactive and KCNQ2 block -6.2.
Screening COc1cc(NC(=O)COc2ccc(Cl)cc2)ccc1NC(=O)C(C)C returned KCNQ2 block inactive.
Screening CN(C)c1cc(-c2ccc(Br)cc2)oc(=O)c1Cl returned KCNQ2 enhance inactive and KCNQ2 block inactive.
For CCCCN(C(=O)c1oc2ccc(OCC)cc2c1C)c1c(N)n(CC(C)C)c(=O)[nH]c1=O the results were KCNQ2 enhance inactive and KCNQ2 block inactive.
For Cc1cc(C(=O)NC2CC(C)(C)Cc3c2cnn3-c2ccccc2C)c(C)o1 (configuration not stated) the results were KCNQ2 enhance inactive and KCNQ2 block -5.74.
`COc1cc(-c2cc(C(=O)Nc3cccc(C(C)=O)c3)c3ccccc3n2)cc(OC)c1OC` gave KCNQ2 enhance inactive and KCNQ2 block -5.6.
`CC1CCC(C(C)C)C2=C1C(C#N)(C#N)C(C#N)(C#N)C(c1ccccc1)N2` (configuration not stated) gave KCNQ2 enhance inactive and KCNQ2 block -7.84.
N#CC(c1cccc(Cl)c1)c1ccc2c(C(F)(F)F)cc(C(F)(F)F)nc2n1 (configuration not stated) was read as KCNQ2 enhance 15 and KCNQ2 block inactive.
Screening O=C(NNC1=C(C(=O)C(F)(F)F)CCC1)c1ccccc1O returned KCNQ2 enhance 10.9 and KCNQ2 block inactive.
O=C(C1=C[C@@H](c2ccccc2)C[C@@H](OCc2ccc(CO)cc2)O1)N1CCN(Cc2ccc3c(c2)OCO3)CC1 was read as KCNQ2 enhance inactive and KCNQ2 block -5.8.
Screening O=S(=O)(Nc1ccc(Br)cn1)c1ccc(Cl)s1 returned KCNQ2 enhance inactive and KCNQ2 block inactive.
`CCNC(=S)NNC(=O)CCc1nc2cc(Cl)ccc2n(Cc2ccccc2)c1=O` gave KCNQ2 enhance inactive and KCNQ2 block inactive.
For Cn1c(N)c(C(=O)CSc2nc3ccccc3[nH]2)c(=O)n(C)c1=O the results were KCNQ2 block inactive.
For COc1ccc(Br)cc1C(=O)Nc1ccccc1N1CCCC1 the results were KCNQ2 block inactive.
For N#C/C(=C\c1ccc([N+](=O)[O-])cc1)C(=O)NCCCn1ccnc1 the results were KCNQ2 enhance inactive and KCNQ2 block -5.6.
Screening COc1cccc(CN2CC(C(=O)N3CCN(c4ccc(Cl)cc4)CC3)CCC2=O)c1 (configuration not stated) returned KCNQ2 block inactive.
CCOC(=O)N1CCN(S(=O)(=O)/C=C/c2ccccc2)CC1 was read as KCNQ2 enhance inactive and KCNQ2 block inactive.
Screening COc1ccc(C(CNC(=O)c2oc3ccc(Br)cc3c2C)N2CCCCC2)cc1 (configuration not stated) returned KCNQ2 enhance inactive and KCNQ2 block -6.2.
For CN1CCN(c2ccc([N+](=O)[O-])cc2NC(=O)c2cccs2)CC1 the results were KCNQ2 enhance inactive and KCNQ2 block inactive.
Screening O=C(CN1C(=O)NC2(CCCC2)C1=O)OCCOc1cccc(Br)c1 returned KCNQ2 enhance inactive and KCNQ2 block inactive.
COc1ccc(S(=O)(=O)N2CCCCCC2)cc1C(=O)N(C)Cc1ccccc1F was read as KCNQ2 enhance inactive and KCNQ2 block -5.8.
CCOC(=O)c1ccc(N=c2sc(C(=O)OC)cc(=O)n2Cc2ccc3c(c2)OCO3)cc1 was read as KCNQ2 enhance inactive and KCNQ2 block -5.9.
`COc1cc(C2C3C(=O)N(Cc4ccccc4)C(=O)C3ON2c2ccccc2)cc(OC)c1OC` (configuration not stated) gave KCNQ2 enhance inactive and KCNQ2 block -6.36.
`CCOC(=O)c1cnc(-c2ccccc2)nc1C(F)(F)F` gave KCNQ2 block inactive.
For CCOc1ccc(N2C(=O)C3C4C=CC([C@H]5CC45)[C@@H]3C2=O)cc1 (some centres not stated) the results were KCNQ2 block inactive.
Screening COc1ccccc1CCC(=O)N(C)C1CCCN(Cc2ccccc2F)C1 (configuration not stated) returned KCNQ2 block inactive.
For CCOC(=O)NNC(=O)c1[nH]c2ccc(Br)cc2c1-c1ccccc1 the results were KCNQ2 enhance inactive and KCNQ2 block -6.8.
`Cc1ccc(NS(=O)(=O)c2ccc(-c3cnc(C4CC4)o3)cc2)cc1` gave KCNQ2 block inactive.
For CCc1ccccc1Nc1cc(C(=O)NCc2ccccn2)c2ccccc2n1 the results were KCNQ2 enhance inactive and KCNQ2 block -5.9.
For COc1ccccc1N1CCN(Cc2ccc(OC)c(OC)c2OC)CC1 the results were KCNQ2 block inactive.
Screening CCCCn1c(-c2csc(CC)c2)n[nH]c1=S returned KCNQ2 enhance inactive and KCNQ2 block inactive.
